# Measured values from PMC7862700, “An all-to-all approach to the identification of sequence-specific readers for epigenetic DNA modifications on cytosine”.
# Columns and labels:
# Assay in all cases: DAPPL (digital affinity profiling via proximity ligation, sequencing); 10 mM Tris-HCl pH 7.5, 50 mM NaCl, 1 mM DTT, 4% glycerol, room temperature, 30 min; GST-TFs on glutathione beads, 16-mer random dsDNA library, 0.1% formaldehyde crosslink after washing; high values mean tight binding
# [1] = biological target: T1, FEV (Homo sapiens, UniProt Q99581 1-238); settings: protein: recombinant; tags: N-terminal GST; dsDNA, one strand shown
# T1 sequence: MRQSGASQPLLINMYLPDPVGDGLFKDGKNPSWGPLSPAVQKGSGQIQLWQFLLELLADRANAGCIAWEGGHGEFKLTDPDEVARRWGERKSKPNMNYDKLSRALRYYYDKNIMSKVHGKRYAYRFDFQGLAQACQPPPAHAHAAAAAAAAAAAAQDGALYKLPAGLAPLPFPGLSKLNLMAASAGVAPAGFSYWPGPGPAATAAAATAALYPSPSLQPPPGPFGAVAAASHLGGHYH
# How it was run: (§1)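 After expression in yeast as GST fusions, human transcription factors were bound to glutathione beads, DNA-barcoded and mixed with a tag-only sample. The pools were incubated with 200 nmole of a 16-mer random double-stranded DNA library in Tris/NaCl/DTT/glycerol buffer (30 min, room temperature), washed and crosslinked with 0.1% formaldehyde. Proximity ligation with BsaI/T4 ligase ran for 1 h at 37 °C, before PCR amplification and sequencing on an Illumina NextSeq500. Binding signal is a hexamer's read frequency for a factor divided by its frequency for the tag-only sample.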
# [2] = biological target: ETV5 (Homo sapiens, UniProt P41161 1-510); settings: protein: recombinant; tags: N-terminal GST; dsDNA, one strand shown
# How it was run: as §1
# [3] = biological target: HSF1 (Homo sapiens, UniProt Q00613 1-529); settings: protein: recombinant; tags: N-terminal GST; chain copies: 3; dsDNA, one strand shown
# How it was run: as §1
# [4] = biological target: T2, SPIC (Homo sapiens, UniProt Q8N5J4 1-248); settings: protein: recombinant; tags: N-terminal GST; dsDNA, one strand shown
# T2 sequence: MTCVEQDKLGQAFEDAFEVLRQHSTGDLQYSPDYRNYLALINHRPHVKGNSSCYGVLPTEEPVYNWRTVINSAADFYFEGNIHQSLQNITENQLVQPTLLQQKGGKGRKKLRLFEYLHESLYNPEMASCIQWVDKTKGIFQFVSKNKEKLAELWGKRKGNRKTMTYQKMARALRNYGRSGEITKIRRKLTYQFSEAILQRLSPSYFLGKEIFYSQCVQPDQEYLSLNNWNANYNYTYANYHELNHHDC
# How it was run: as §1
# [5] = biological target: ELF4 (Homo sapiens, UniProt Q99607 1-663); settings: protein: recombinant; tags: N-terminal GST; dsDNA, one strand shown
# How it was run: as §1
# [6] = biological target: T3, ELK4 (Homo sapiens, UniProt P28324-2 1-405); settings: protein: recombinant; tags: N-terminal GST; dsDNA, one strand shown
# T3 sequence: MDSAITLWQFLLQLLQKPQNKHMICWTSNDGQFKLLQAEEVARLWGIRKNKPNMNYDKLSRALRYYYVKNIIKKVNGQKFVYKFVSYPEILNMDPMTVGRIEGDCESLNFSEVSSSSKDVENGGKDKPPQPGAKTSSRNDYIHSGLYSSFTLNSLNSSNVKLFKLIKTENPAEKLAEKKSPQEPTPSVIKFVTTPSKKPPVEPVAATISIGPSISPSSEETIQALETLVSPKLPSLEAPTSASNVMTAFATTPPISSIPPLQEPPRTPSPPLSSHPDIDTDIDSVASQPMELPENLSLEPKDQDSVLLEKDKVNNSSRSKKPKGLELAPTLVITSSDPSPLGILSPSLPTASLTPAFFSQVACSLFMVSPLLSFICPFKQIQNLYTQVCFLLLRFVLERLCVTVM
# How it was run: as §1
# [7] = biological target: T4, ETV2 (Homo sapiens, UniProt O00321 1-342); settings: protein: recombinant; tags: N-terminal GST; dsDNA, one strand shown
# T4 sequence: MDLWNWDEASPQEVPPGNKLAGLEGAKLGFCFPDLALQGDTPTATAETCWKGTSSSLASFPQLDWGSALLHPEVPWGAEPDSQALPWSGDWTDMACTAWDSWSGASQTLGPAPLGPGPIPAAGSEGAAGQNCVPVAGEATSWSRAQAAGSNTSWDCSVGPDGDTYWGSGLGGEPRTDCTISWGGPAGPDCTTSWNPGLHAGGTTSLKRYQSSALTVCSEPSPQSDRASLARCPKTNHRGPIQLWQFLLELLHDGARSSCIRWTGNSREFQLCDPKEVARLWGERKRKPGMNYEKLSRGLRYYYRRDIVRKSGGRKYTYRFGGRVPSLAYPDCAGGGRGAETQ
# How it was run: as §1
# [8] = biological target: T5, ELF3 (Homo sapiens, UniProt P78545 1-371); settings: protein: recombinant; tags: N-terminal GST; dsDNA, one strand shown
# T5 sequence: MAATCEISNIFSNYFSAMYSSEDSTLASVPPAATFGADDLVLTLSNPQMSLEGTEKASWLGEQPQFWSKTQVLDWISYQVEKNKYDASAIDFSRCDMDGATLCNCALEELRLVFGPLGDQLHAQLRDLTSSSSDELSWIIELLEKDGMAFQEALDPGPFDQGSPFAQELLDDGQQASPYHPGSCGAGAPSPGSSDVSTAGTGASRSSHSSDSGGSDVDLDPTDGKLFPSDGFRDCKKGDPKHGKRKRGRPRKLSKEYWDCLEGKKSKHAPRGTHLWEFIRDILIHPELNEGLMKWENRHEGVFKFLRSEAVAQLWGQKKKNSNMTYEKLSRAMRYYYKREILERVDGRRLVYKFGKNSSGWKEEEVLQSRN
# How it was run: as §1
# [9] = biological target: CRX (Homo sapiens, UniProt O43186 1-299); settings: protein: recombinant; tags: N-terminal GST; dsDNA, one strand shown
# How it was run: as §1
# ELF4, sequence (Q99607 whole entry): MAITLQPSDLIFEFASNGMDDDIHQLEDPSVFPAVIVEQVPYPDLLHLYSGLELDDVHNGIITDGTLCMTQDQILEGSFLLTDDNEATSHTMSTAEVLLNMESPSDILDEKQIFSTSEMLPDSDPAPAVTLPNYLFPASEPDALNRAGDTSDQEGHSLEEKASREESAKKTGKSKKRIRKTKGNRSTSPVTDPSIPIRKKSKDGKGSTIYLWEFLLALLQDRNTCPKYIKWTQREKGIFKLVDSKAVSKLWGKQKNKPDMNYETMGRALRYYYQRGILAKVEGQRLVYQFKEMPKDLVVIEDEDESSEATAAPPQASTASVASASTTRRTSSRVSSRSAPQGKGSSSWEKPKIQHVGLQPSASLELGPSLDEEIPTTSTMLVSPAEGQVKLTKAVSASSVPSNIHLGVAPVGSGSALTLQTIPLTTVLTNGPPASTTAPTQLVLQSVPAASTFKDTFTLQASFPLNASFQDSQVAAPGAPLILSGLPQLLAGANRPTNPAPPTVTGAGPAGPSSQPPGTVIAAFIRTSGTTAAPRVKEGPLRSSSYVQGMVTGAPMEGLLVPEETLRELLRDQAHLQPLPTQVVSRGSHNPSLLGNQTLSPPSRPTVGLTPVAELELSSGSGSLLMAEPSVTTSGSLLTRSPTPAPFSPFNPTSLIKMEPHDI
# CRX, sequence (O43186 whole entry): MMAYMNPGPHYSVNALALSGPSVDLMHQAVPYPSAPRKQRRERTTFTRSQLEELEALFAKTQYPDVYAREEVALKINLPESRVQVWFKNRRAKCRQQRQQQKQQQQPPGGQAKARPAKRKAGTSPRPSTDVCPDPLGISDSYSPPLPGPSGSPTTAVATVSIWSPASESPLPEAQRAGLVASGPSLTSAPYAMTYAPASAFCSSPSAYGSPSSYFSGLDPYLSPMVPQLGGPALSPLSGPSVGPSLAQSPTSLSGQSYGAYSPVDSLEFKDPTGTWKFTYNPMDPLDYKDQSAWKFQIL
# ETV5, sequence (P41161 whole entry): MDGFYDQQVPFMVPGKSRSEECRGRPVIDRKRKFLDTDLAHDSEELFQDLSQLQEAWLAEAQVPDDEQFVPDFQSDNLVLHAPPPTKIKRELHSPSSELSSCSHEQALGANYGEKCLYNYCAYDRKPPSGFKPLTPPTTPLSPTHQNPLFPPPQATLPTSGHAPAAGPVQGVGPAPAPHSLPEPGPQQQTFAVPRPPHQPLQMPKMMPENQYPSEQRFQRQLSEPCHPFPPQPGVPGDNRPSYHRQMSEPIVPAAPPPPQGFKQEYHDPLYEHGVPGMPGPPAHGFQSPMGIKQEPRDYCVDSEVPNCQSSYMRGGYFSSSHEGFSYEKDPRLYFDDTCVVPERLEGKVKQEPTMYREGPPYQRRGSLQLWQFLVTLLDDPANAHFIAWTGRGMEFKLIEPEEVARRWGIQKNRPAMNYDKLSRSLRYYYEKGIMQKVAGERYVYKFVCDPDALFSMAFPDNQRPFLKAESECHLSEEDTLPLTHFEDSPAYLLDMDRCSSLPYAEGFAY
# HSF1, sequence (Q00613 whole entry): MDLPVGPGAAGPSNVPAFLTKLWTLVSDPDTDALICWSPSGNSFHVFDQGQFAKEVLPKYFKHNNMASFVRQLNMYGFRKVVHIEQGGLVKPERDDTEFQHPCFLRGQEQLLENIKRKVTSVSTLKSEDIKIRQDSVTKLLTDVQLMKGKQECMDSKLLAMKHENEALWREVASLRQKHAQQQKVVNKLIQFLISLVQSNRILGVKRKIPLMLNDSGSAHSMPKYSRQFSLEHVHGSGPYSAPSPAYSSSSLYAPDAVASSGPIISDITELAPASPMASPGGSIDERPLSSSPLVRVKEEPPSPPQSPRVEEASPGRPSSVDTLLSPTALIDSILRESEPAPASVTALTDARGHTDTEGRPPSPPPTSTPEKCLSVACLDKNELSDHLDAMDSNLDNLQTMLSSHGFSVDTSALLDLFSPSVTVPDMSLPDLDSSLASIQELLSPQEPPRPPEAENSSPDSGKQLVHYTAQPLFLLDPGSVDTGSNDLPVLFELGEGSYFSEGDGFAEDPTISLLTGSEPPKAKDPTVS
sequence,measurement,setting,value
GCGACT,binding signal,[1],"1.31 fold enrichment (6-mer frequency, TF over GST control)"
same,binding signal,[2],"1.28 fold enrichment (6-mer frequency, TF over GST control)"
same,binding signal,[3],"1.11 fold enrichment (6-mer frequency, TF over GST control)"
same,binding signal,[4],"1.28 fold enrichment (6-mer frequency, TF over GST control)"
same,binding signal,[5],"1.13 fold enrichment (6-mer frequency, TF over GST control)"
same,binding signal,[6],"1.28 fold enrichment (6-mer frequency, TF over GST control)"
same,binding signal,[7],"1.55 fold enrichment (6-mer frequency, TF over GST control)"
same,binding signal,[8],"1.05 fold enrichment (6-mer frequency, TF over GST control)"
same,binding signal,[9],"1.14 fold enrichment (6-mer frequency, TF over GST control)"
